Test results from PubChem BioAssay AID1159580 (chemical genetic matrix, 2015).
Out of some 5,500 compounds screened, about 2,000 (36%) were called active. About 18% were inconclusive and are not listed. Cut-off read from the data, not from the text of the source: active = normalized growth mostly below about 0.91 (no sharp cut-off); inconclusive = no clear call, values can overlap the other calls; inactive = mostly above about 0.92. The list shows a part of the results.

Test: chemical genetic growth profiling, strain panel (AID 1159580);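 note: tested at 20 µM; growth read once vehicle control cultures reached saturation at 30 °C; 1 = growth at the plate median or of vehicle wells; lower values mean less growth of the strain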
Conditions: growth OD
[1] = S. cerevisiae deletion strains, locus YAL013W, strain DEP1, active compounds read low
[2] = S. cerevisiae deletion strains, locus YAL040C, strain CLN3, active compounds read low
[3] = S. cerevisiae deletion strains, locus YCL061C, strain MRC1 (second series), active compounds read low
[4] = S. cerevisiae deletion strains, locus YDR150W, strain NUM1, active compounds read low
[5] = S. cerevisiae deletion strains, locus YDR363W, strain ESC2, active compounds read low
[6] = S. cerevisiae deletion strains, locus YER002W, strain NOP16, active compounds read low
[7] = S. cerevisiae deletion strains, locus YGR078C, strain PAC10, active compounds read low
[8] = S. cerevisiae deletion strains, locus YJR075W, strain HOC1, active compounds read low
[9] = S. cerevisiae deletion strains, locus YNL175C, strain NOP13, active compounds read low
[10] = S. cerevisiae deletion strains, locus YNL197C, strain WHI3, active compounds read low
[11] = S. cerevisiae deletion strains, locus YNL224C, strain SQS1, active compounds read low
[12] = S. cerevisiae deletion strains, locus YOR083W, strain WHI5 (second series), active compounds read low
[13] = S. cerevisiae deletion strains, locus YPL055C, strain LGE1, active compounds read low
[14] = S. cerevisiae deletion strains, locus YBR229C, strain ROT2, active compounds read low
[15] = S. cerevisiae deletion strains, locus YDL101C, strain DUN1, active compounds read low
[16] = S. cerevisiae deletion strains, locus YDL134C, strain PPH21, active compounds read low
[17] = S. cerevisiae deletion strains, locus YHR030C, strain SLT2, active compounds read low
[18] = S. cerevisiae deletion strains, locus YJR043C, strain POL32, active compounds read low
[19] = S. cerevisiae deletion strains, locus YLR039C, strain RIC1, active compounds read low
[20] = S. cerevisiae deletion strains, locus YLR262C, strain YPT6, active compounds read low
[21] = S. cerevisiae deletion strains, locus YMR263W, strain SAP30, active compounds read low
[22] = S. cerevisiae deletion strains, locus YMR307W, strain GAS1, active compounds read low
[23] = S. cerevisiae deletion strains, locus YNL128W, strain TEP1, active compounds read low
[24] = S. cerevisiae deletion strains, locus YNL153C, strain GIM3, active compounds read low
[25] = S. cerevisiae deletion strains, locus YNL322C, strain KRE1, active compounds read low
[26] = S. cerevisiae deletion strains, locus YOL006C, strain TOP1, active compounds read low

Measured: normalized growth

Cc1nc(N=Nc2cc(S(=O)(=O)O)c3cc([N+](=O)[O-])cc(S(=O)(=O)O)c3c2)c(COP(=O)(O)O)c(C=O)c1O
inactive: [1] 0.999 | [2] 1.02 | [3] 1 | [4] 0.995 | [5] 1.01 | [6] 1.02 | [7] 1 | [8] 1 | [9] 0.997 | [10] 1 | [11] 1.01 | [12] 1.01 | [13] 1.02

NC(N)=Nc1ccc(Cl)cc1
active: [18] 1.17 [resistant] | S. cerevisiae deletion strains, locus YOR069W, strain VPS5, active compounds read low 1.11 [resistant]
inactive: [1] 1.01 | S. cerevisiae deletion strains, locus YBR021W, strain FUR4, active compounds read low 1.01 | [14] 1.01 | S. cerevisiae deletion strains, locus YCL029C, strain bik1, active compounds read low 1 | S. cerevisiae deletion strains, locus YDL035C, strain GPR1, active compounds read low 1.02 | S. cerevisiae deletion strains, locus YDL074C, strain BRE1, active compounds read low 1.04 | [15] 1.03 | [16] 1.02 | S. cerevisiae deletion strains, locus YDL185W, strain tfp1, active compounds read low 1.01 | S. cerevisiae deletion strains, locus YDL192W, strain arf1, active compounds read low 1.01 | S. cerevisiae deletion strains, locus YDR101C, strain arx1, active compounds read low 0.99 | [4] 1.02 | S. cerevisiae deletion strains, locus YDR162C, strain NBP2, active compounds read low 1.02 | S. cerevisiae deletion strains, locus YDR318W, strain mcm21, active compounds read low 0.997 | S. cerevisiae deletion strains, locus YDR388W, active compounds read low 0.997 | S. cerevisiae deletion strains, locus YDR502C, strain sam2, active compounds read low 1 | S. cerevisiae deletion strains, locus YER110C, active compounds read low 0.996 | S. cerevisiae deletion strains, locus YER155C, strain BEM2, active compounds read low 1.01 | S. cerevisiae deletion strains, locus YER167W, strain BCK2, active compounds read low 1.03 | S. cerevisiae deletion strains, locus YGL078C, strain dbp3, active compounds read low 0.996 | S. cerevisiae deletion strains, locus YGL086W, strain mad1, active compounds read low 1 | S. cerevisiae deletion strains, locus YGL248W, strain PDE1, active compounds read low 1.01 | [7] 1.02 | S. cerevisiae deletion strains, locus YGR135W, strain pre9, active compounds read low 0.998 | S. cerevisiae deletion strains, locus YGR229C, strain SMI1, active compounds read low 1.03 | S. cerevisiae deletion strains, locus YGR252W, strain gcn5, active compounds read low 0.972 | [17] 1 | S. cerevisiae deletion strains, locus YHR079C, strain IRE1 (second series), active compounds read low 1 | S. cerevisiae deletion strains, locus YHR094C, strain hxt1, active compounds read low 0.988 | S. cerevisiae deletion strains, locus YHR129C, strain ARP1, active compounds read low 1.01 | S. cerevisiae deletion strains, locus YHR200W, strain rpn10, active compounds read low 0.999 | S. cerevisiae deletion strains, locus YIL066C, strain RNR3, active compounds read low 1.02 | S. cerevisiae deletion strains, locus YIL073C, strain SPO22, active compounds read low 1.09 | S. cerevisiae deletion strains, locus YIL125W, strain kgd1, active compounds read low 1 | S. cerevisiae deletion strains, locus YIR030C, strain dcg1, active compounds read low 0.992 | S. cerevisiae deletion strains, locus YJL095W, strain BCK1, active compounds read low 1.02 | S. cerevisiae deletion strains, locus YJL134W, strain LCB3, active compounds read low 1.01 | S. cerevisiae deletion strains, locus YJL168C, strain set2, active compounds read low 1 | S. cerevisiae deletion strains, locus YJL187C, strain SWE1 (second series), active compounds read low 1.01 | [8] 1.01 | S. cerevisiae deletion strains, locus YKL009W, strain mrt4, active compounds read low 0.987 | S. cerevisiae deletion strains, locus YKL068W, active compounds read low 0.988 | S. cerevisiae deletion strains, locus YKL085W, strain MDH1 (second series), active compounds read low 1.01 | S. cerevisiae deletion strains, locus YKL085W, strain MDH1, active compounds read low 1.01 | S. cerevisiae deletion strains, locus YKL190W, strain CNB1, active compounds read low 1.02 | S. cerevisiae deletion strains, locus YKR001C, strain vps1, active compounds read low 0.999 | [19] 1.1 | S. cerevisiae deletion strains, locus YLR058C, strain SHM2, active compounds read low 1.01 | S. cerevisiae deletion strains, locus YLR102C, strain apc9, active compounds read low 0.998 | [20] 1.07 | S. cerevisiae deletion strains, locus YLR268W, strain sec22, active compounds read low 0.996 | S. cerevisiae deletion strains, locus YLR330W, strain CHS5, active compounds read low 1.02 | S. cerevisiae deletion strains, locus YLR342W, strain FKS1 (second series), active compounds read low 1.05 | S. cerevisiae deletion strains, locus YLR371W, strain rom2, active compounds read low 0.996 | S. cerevisiae deletion strains, locus YLR418C, strain cdc73, active compounds read low 1 | S. cerevisiae deletion strains, locus YML016C, strain PPZ1, active compounds read low 1.02 | S. cerevisiae deletion strains, locus YML032C, strain rad52, active compounds read low 0.961 | S. cerevisiae deletion strains, locus YML124C, strain tub3, active compounds read low 0.99 | S. cerevisiae deletion strains, locus YMR078C, strain ctf18, active compounds read low 0.995 | S. cerevisiae deletion strains, locus YMR223W, strain ubp8, active compounds read low 0.998 | [21] 1.02 | [22] 1.01 | S. cerevisiae deletion strains, locus YNL067W, strain RPL9B, active compounds read low 1.01 | [23] 1.05 | [24] 1.02 | S. cerevisiae deletion strains, locus YNL233W, strain BNI4, active compounds read low 1.01 | S. cerevisiae deletion strains, locus YNL250W, strain rad50, active compounds read low 0.984 | S. cerevisiae deletion strains, locus YNL271C, strain bni1, active compounds read low 1 | S. cerevisiae deletion strains, locus YNL298W, strain CLA4, active compounds read low 0.997 | S. cerevisiae deletion strains, locus YNL307C, strain MCK1, active compounds read low 1 | [25] 1.01 | S. cerevisiae deletion strains, locus YNR052C, strain pop2, active compounds read low 0.993 | [26] 1.18 | S. cerevisiae deletion strains, locus YOL012C, strain htz1 1.11 | S. cerevisiae deletion strains, locus YOL147C, strain pex11, active compounds read low 0.995 | S. cerevisiae deletion strains, locus YOR061W, strain CKA2, active compounds read low 1.02 | S. cerevisiae deletion strains, locus YOR136W, strain idh2, active compounds read low 0.997 | S. cerevisiae deletion strains, locus YOR144C, strain elg1, active compounds read low 0.984 | S. cerevisiae deletion strains, locus YOR184W, strain ser1, active compounds read low 1.02 | S. cerevisiae deletion strains, locus YOR316C, strain cot1, active compounds read low 1 | [13] 1.05 | S. cerevisiae deletion strains, locus YPR119W, strain clb2, active compounds read low 0.988 | S. cerevisiae deletion strains, locus YPR141C, strain kar3, active compounds read low 0.997 | S. cerevisiae deletion strains, locus YPR163C, strain tif3, active compounds read low 0.997 | S. cerevisiae deletion strains, locus YPR167C, strain met16, active compounds read low 0.997 | S. cerevisiae deletion strains, strain wtn01, active compounds read low 0.999 | S. cerevisiae strains, strain wild type, active compounds read low 1.01

NC(N)=NC(N)=Nc1cccc(Cl)c1
inactive: [1] 1.01 | [2] 1 | [3] 1.01 | [5] 0.999 | [6] 0.993 | [8] 1 | [21] 0.999 | [23] 1.03 | [24] 1 | [9] 1.01 | [10] 1.04 | [11] 1.01 | [25] 0.995 | [12] 1.05 | [13] 1

NC(N)=NC(N)=Nc1cc(Cl)cc(Cl)c1
inactive: [1] 1 | [14] 1.01 | [15] 1 | [16] 1.01 | [4] 0.919 | S. cerevisiae deletion strains, locus YEL061C, strain CIN8, active compounds read low 1.02 | [7] 1 | [17] 0.98 | S. cerevisiae deletion strains, locus YHR087W, strain rtc3, active compounds read low 1.01 | S. cerevisiae deletion strains, locus YJL187C, strain SWE1, active compounds read low 1.01 | [18] 0.999 | [8] 0.972 | [19] 0.975 | S. cerevisiae deletion strains, locus YLR058C, strain SHM2 (second series), active compounds read low 0.999 | S. cerevisiae deletion strains, locus YLR085C, strain ARP6, active compounds read low 1.03 | [20] 1 | S. cerevisiae deletion strains, locus YML094W, strain GIM5, active compounds read low 1.03 | S. cerevisiae deletion strains, locus YMR219W, strain ESC1, active compounds read low 0.99 | [21] 0.987 | [22] 0.889 | [24] 0.983 | S. cerevisiae deletion strains, locus YNL298W, strain CLA4 (second series), active compounds read low 1.03 | [25] 0.999 | S. cerevisiae deletion strains, locus YNR030W, strain Alg12, active compounds read low 1.02 | [26] 1.06 | [13] 0.884 | S. cerevisiae deletion strains, locus YPL241C, strain CIN2, active compounds read low 1.01 | S. cerevisiae deletion strains, locus YPR135W, strain CTF4, active compounds read low 1.15
